This is part of a sample that, as a whole, favours compounds with a hit. Of some 83,000 tested, about 20% had one in any assay.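 A percent growth of 40 corresponds to 60% growth inhibition; 0 means no net growth; -100 means all cells died. Active threshold: below 10.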 Active and inactive are the calls of the source.
What was measured:
Assay in all cases: NCI-60 one-dose screen, 48 h (100 = growth as untreated, 0 = no growth, -100 = all killed)
Details in all cases: 10 µM unless noted
DU-145 prostate = tested on: DU-145 prostate
K-562 leukemia = tested on: K-562 leukemia
MALME-3M melanoma = tested on: MALME-3M melanoma
MDA-MB-231 breast = tested on: MDA-MB-231 breast
RXF 393 renal = tested on: RXF 393 renal
SF-268 CNS = tested on: SF-268 CNS
SF-295 CNS = tested on: SF-295 CNS
SF-539 CNS = tested on: SF-539 CNS
UACC-257 melanoma = tested on: UACC-257 melanoma
M14 melanoma = tested on: M14 melanoma

Measured: growth

N#Cc1c(-c2cccs2)cc(-c2cnccn2)nc1SCC(=O)c1ccc(F)cc1
inactive: DU-145 prostate 79.5% | K-562 leukemia 87.2% | MALME-3M melanoma 101% | MDA-MB-231 breast 68.7% | RXF 393 renal 62.2% | SF-268 CNS 84.7% | SF-295 CNS 93.6% | SF-539 CNS 76.9% | UACC-257 melanoma 109% | M14 melanoma 116%

C[C@H]1c2[nH]c3ccccc3c2C[C@H]2C(=O)N(CCCCCCC(=O)NO)CC(=O)N21
inactive: DU-145 prostate 95.2% | K-562 leukemia 57.3% | MALME-3M melanoma 41.4% | MDA-MB-231 breast 78.5% | RXF 393 renal 93% | SF-268 CNS 90.1% | SF-295 CNS 93.6% | SF-539 CNS 73.2% | UACC-257 melanoma 63% | M14 melanoma 91.4%

CN(C)CCCOc1ccc2c(c1)CN(C(=O)c1cc(C(=O)N3Cc4cccc(F)c4C3)ccc1O)C2
inactive: DU-145 prostate 94.9% | K-562 leukemia 88.8% | MALME-3M melanoma 103% | MDA-MB-231 breast 103% | RXF 393 renal 93.3% | SF-268 CNS 100% | SF-295 CNS 100% | SF-539 CNS 91% | UACC-257 melanoma 108% | M14 melanoma 106%

CCCC(=O)NC(c1cccnc1)c1cc(C(C)(C)C)c2cccnc2c1O (stereo not given)
active: UACC-257 melanoma 4.98% | M14 melanoma 3.19%
inactive: DU-145 prostate 31.8% | K-562 leukemia 12.5% | MALME-3M melanoma 25% | MDA-MB-231 breast 34.6% | RXF 393 renal 53.6% | SF-268 CNS 24.2% | SF-295 CNS 17% | SF-539 CNS 13.4%

Nc1nc(-c2cccc([N+](=O)[O-])c2)c(N=Nc2cccc([N+](=O)[O-])c2)s1
inactive: DU-145 prostate 56.7% | K-562 leukemia 81.9% | MALME-3M melanoma 52.4% | MDA-MB-231 breast 19.5% | SF-268 CNS 14.7% | UACC-257 melanoma 88.6% | M14 melanoma 14.9%
active: RXF 393 renal -64.5% | SF-295 CNS 1.91% | SF-539 CNS -26.4%

CCCCCCCn1cc2c(N[C@H](C)c3ccccc3)ncnc2n1
inactive: DU-145 prostate 98.1% | K-562 leukemia 106% | MALME-3M melanoma 94.2% | MDA-MB-231 breast 98.4% | RXF 393 renal 97.1% | SF-268 CNS 102% | SF-295 CNS 94.5% | SF-539 CNS 98.8% | UACC-257 melanoma 110% | M14 melanoma 99.8%

CC1(C)[C@@H](O)CC[C@]2(C)[C@H]3CC[C@@H]4[C@H]5[C@H](C(=O)/C=C\c6ccccn6)CC[C@]5(O)CC[C@@]4(C)[C@]3(C)CC[C@@H]12
active: K-562 leukemia 7.45% | RXF 393 renal -16.2%
inactive: DU-145 prostate 33.4% | MALME-3M melanoma 56.4% | MDA-MB-231 breast 33.5% | SF-268 CNS 56.5% | SF-295 CNS 73.6% | SF-539 CNS 25.7% | UACC-257 melanoma 61.9% | M14 melanoma 52.9%

N/C(=N\C(N)=N\c1nc2ccccc2s1)c1ccncc1Cl
inactive: DU-145 prostate 45.7% | K-562 leukemia 17.1% | MALME-3M melanoma 45.7% | MDA-MB-231 breast 45% | SF-268 CNS 52.6% | UACC-257 melanoma 79.7% | M14 melanoma 32.4%
active: RXF 393 renal 8.87% | SF-295 CNS -22.2% | SF-539 CNS 7.8%

CCNC(=O)N1CCc2cc(OC)c(OCCc3ccc(OC)cc3)cc2C1c1ccc(OC)cc1C (stereo not given)
inactive: DU-145 prostate 16.2% | K-562 leukemia 16.5% | MALME-3M melanoma 45.9% | MDA-MB-231 breast 19.7% | SF-268 CNS 34% | SF-295 CNS 10.6% | UACC-257 melanoma 50.5% | M14 melanoma 20%
active: RXF 393 renal -12.7% | SF-539 CNS 6.35%

C=C(C)[C@@H]1CC[C@]2(COC)CC[C@]3(C)[C@H](CC[C@@H]4[C@@]5(C)CCCNC(C)(C)[C@@H]5CC[C@]43C)[C@@H]12
inactive: DU-145 prostate 57.9% | MDA-MB-231 breast 62.8% | SF-268 CNS 78.9% | SF-295 CNS 58.3% | SF-539 CNS 51.7% | UACC-257 melanoma 13.3%
active: K-562 leukemia -47.7% | MALME-3M melanoma -4.67% | RXF 393 renal -4.43% | M14 melanoma -39.4%

CC(=O)C1=C(C)NC(NNC(N)=S)=NC1c1ccccc1 (stereo not given)
inactive: DU-145 prostate 90.9% | K-562 leukemia 113% | MALME-3M melanoma 110% | MDA-MB-231 breast 77% | RXF 393 renal 45.5% | SF-268 CNS 84.8% | SF-295 CNS 102% | SF-539 CNS 96.7% | UACC-257 melanoma 104% | M14 melanoma 92.9%

CC[C@@H](CO)Nc1ccc2ncc(C#Cc3cncc(C(=O)Nc4ccc(CN5CCN(C)CC5)c(C(F)(F)F)c4)c3)n2n1
active: DU-145 prostate -82.4% | K-562 leukemia 0.898% | MALME-3M melanoma -82.2% | MDA-MB-231 breast -58.3% | RXF 393 renal -96.2% | SF-268 CNS -60.4% | SF-295 CNS -84.7% | SF-539 CNS -82.1% | UACC-257 melanoma -84.8% | M14 melanoma -92%

C=CC(=O)N1CCC=C(c2cc3c(N[C@H](C)c4ccccc4)ncnc3[nH]2)C1
active: RXF 393 renal -17%
inactive: DU-145 prostate 42.9% | K-562 leukemia 37% | MALME-3M melanoma 101% | MDA-MB-231 breast 44.4% | SF-268 CNS 60.1% | SF-295 CNS 72% | SF-539 CNS 74.6% | UACC-257 melanoma 87.4% | M14 melanoma 85.9%

C=C(C)[C@@H]1CC[C@]2(COCCCNCCC#N)CC[C@]3(C)[C@H](CC[C@@H]4[C@@]5(C)CC[C@H](OCCCNCCC#N)C(C)(C)[C@@H]5CC[C@]43C)[C@@H]12
inactive: DU-145 prostate 65% | MALME-3M melanoma 72.4% | MDA-MB-231 breast 54.8% | SF-268 CNS 55.6% | SF-295 CNS 55.9% | SF-539 CNS 67.5% | UACC-257 melanoma 61.5% | M14 melanoma 75.3%
active: K-562 leukemia 3.78% | RXF 393 renal -9.12%

CC(C)(C)n1nnnc1C(Nc1cccc2c1OCO2)c1cc2cccc3ccc4cccc1c4c32 (stereo not given)
inactive: DU-145 prostate 97.5% | K-562 leukemia 75% | MALME-3M melanoma 93.2% | MDA-MB-231 breast 80.5% | RXF 393 renal 40.6% | SF-268 CNS 78.7% | SF-295 CNS 81.9% | SF-539 CNS 93% | UACC-257 melanoma 100% | M14 melanoma 97.8%

CN1CCN(Cc2ccc(NC(=O)c3cncc(C#Cc4cnc5ccc(NCCCO)nn45)c3)cc2C(F)(F)F)CC1
inactive: MDA-MB-231 breast 12.2%
active: DU-145 prostate -16.5% | K-562 leukemia 0.484% | MALME-3M melanoma -56.1% | RXF 393 renal -89% | SF-268 CNS -44.4% | SF-295 CNS -12.1% | SF-539 CNS -78.1% | UACC-257 melanoma -43.8% | M14 melanoma -91%

CN(C)CCN(C)c1ccc2ncc(C#Cc3cncc(C(=O)Nc4ccc(CN5CCN(C)CC5)c(C(F)(F)F)c4)c3)n2n1
inactive: MALME-3M melanoma 61.9% | SF-268 CNS 64.6% | SF-295 CNS 83.8% | UACC-257 melanoma 107%
active: DU-145 prostate -59.2% | K-562 leukemia 3.58% | MDA-MB-231 breast -53.4% | RXF 393 renal -90.1% | SF-539 CNS -9.03% | M14 melanoma -80.8%

O=C1/C(=C/C=C/c2ccco2)SC(=S)N1C1CCCCC1
inactive: DU-145 prostate 95% | K-562 leukemia 83.5% | MALME-3M melanoma 83.6% | MDA-MB-231 breast 74% | RXF 393 renal 47.7% | SF-268 CNS 109% | SF-295 CNS 97.6% | SF-539 CNS 94.8% | UACC-257 melanoma 67.7% | M14 melanoma 93.8%

Cc1cc(C)c2sc(=O)n(Cc3nnc(SCCC(=O)O)o3)c2n1
inactive: DU-145 prostate 108% | K-562 leukemia 94.2% | MALME-3M melanoma 99.2% | MDA-MB-231 breast 97.5% | RXF 393 renal 89.2% | SF-268 CNS 99.2% | SF-295 CNS 101% | SF-539 CNS 98.8% | UACC-257 melanoma 101% | M14 melanoma 104%

CCN(CC)CCn1c2ccc(O)cc2c2sc3cc(OC)ccc3c(=O)c21
inactive: DU-145 prostate 17.2% | MALME-3M melanoma 28.2% | MDA-MB-231 breast 31.6% | RXF 393 renal 35% | SF-268 CNS 48.1% | SF-295 CNS 13.9% | UACC-257 melanoma 80%
active: K-562 leukemia -34.8% | SF-539 CNS -74.4% | M14 melanoma 0.234%

c1cc(-c2nc3ccc4[nH]ncc4c3c3c2CCCC3)[nH]n1
inactive: DU-145 prostate 63% | K-562 leukemia 64% | MALME-3M melanoma 87.7% | MDA-MB-231 breast 89.2% | RXF 393 renal 38% | SF-268 CNS 71.4% | SF-295 CNS 67.5% | SF-539 CNS 54.1% | UACC-257 melanoma 91.1% | M14 melanoma 39.7%

CC(O)c1cc2ccccc2c(=O)o1 (stereo not given)
inactive: DU-145 prostate 110% | K-562 leukemia 101% | MALME-3M melanoma 98.2% | MDA-MB-231 breast 103% | RXF 393 renal 129% | SF-268 CNS 98.3% | SF-295 CNS 97.7% | SF-539 CNS 95.2% | UACC-257 melanoma 96.7% | M14 melanoma 107%

O=C(Nc1ccc(Br)cc1)Nc1nc2ccc([N+](=O)[O-])cc2s1
active: K-562 leukemia 2.8% | MALME-3M melanoma -14.1% | MDA-MB-231 breast -5.42% | RXF 393 renal -27.8% | SF-295 CNS -40.1% | SF-539 CNS 0.554% | UACC-257 melanoma -16.8% | M14 melanoma 2.06%
inactive: DU-145 prostate 18.8% | SF-268 CNS 12.2%

Oc1[nH]c2ccccc2c1Nn1c(N=N/C=c2/ccc3c(c2)C=NN=3)n[nH]c1=S
inactive: DU-145 prostate 99.1% | K-562 leukemia 101% | MALME-3M melanoma 109% | MDA-MB-231 breast 75.6% | RXF 393 renal 85.4% | SF-268 CNS 96.9% | SF-295 CNS 106% | SF-539 CNS 94% | UACC-257 melanoma 110% | M14 melanoma 106%

O=C1CCCC2=C1C(c1c[nH]c3ccc(Br)cc13)Cc1cc(Br)ccc1N2 (stereo not given)
inactive: DU-145 prostate 57.6% | K-562 leukemia 19.8% | MALME-3M melanoma 49.3% | MDA-MB-231 breast 40% | RXF 393 renal 50.1% | SF-268 CNS 51.8% | SF-539 CNS 28.6% | UACC-257 melanoma 80% | M14 melanoma 13.1%
active: SF-295 CNS -9.43%

O=C(O)c1cn(C2CC2)c2cc(N3CCN(C(=O)CN4C(=O)CSC4=O)CC3)c(F)cc2c1=O
inactive: DU-145 prostate 90.5% | K-562 leukemia 102% | MALME-3M melanoma 103% | MDA-MB-231 breast 81.2% | RXF 393 renal 61.7% | SF-268 CNS 83.5% | SF-295 CNS 106% | SF-539 CNS 88.5% | UACC-257 melanoma 107% | M14 melanoma 108%
